Test results: PMC7862700, “An all-to-all approach to the identification of sequence-specific readers for epigenetic DNA modifications on cytosine”

Legend:
Assay in all cases: DAPPL (digital affinity profiling via proximity ligation, sequencing); 10 mM Tris-HCl pH 7.5, 50 mM NaCl, 1 mM DTT, 4% glycerol, room temperature, 30 min; GST-TFs on glutathione beads, 16-mer random dsDNA library, 0.1% formaldehyde crosslink after washing; high values mean tight binding
FEV = molecular target: T1, FEV (Homo sapiens, UniProt Q99581 1-238); conditions: protein: recombinant; tags: N-terminal GST; dsDNA, one strand shown
T1 sequence: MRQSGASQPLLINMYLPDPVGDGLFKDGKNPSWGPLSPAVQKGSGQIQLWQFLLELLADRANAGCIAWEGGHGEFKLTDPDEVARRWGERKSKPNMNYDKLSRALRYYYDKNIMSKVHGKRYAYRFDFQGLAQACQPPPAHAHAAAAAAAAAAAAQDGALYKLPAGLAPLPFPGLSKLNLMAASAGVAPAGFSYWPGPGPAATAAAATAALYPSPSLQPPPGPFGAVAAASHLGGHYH
How it was run: (§1)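 Human transcription factors were made in yeast as GST fusions, captured on glutathione beads and barcoded with DNA. With a tag-only sample included, the pool was incubated with 200 nmole of a random double-stranded 16-mer DNA library in Tris/NaCl/DTT/glycerol buffer at room temperature for 30 min, then crosslinked with 0.1% formaldehyde after washing, ligated by proximity, amplified and sequenced. For binding signal, each hexamer's read frequency for a factor is divided by its frequency for the tag-only sample.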

ETV5 = ETV5 (Homo sapiens, UniProt P41161 1-510); conditions: protein: recombinant; tags: N-terminal GST; dsDNA, one strand shown
Chain of ETV5 (P41161 whole entry): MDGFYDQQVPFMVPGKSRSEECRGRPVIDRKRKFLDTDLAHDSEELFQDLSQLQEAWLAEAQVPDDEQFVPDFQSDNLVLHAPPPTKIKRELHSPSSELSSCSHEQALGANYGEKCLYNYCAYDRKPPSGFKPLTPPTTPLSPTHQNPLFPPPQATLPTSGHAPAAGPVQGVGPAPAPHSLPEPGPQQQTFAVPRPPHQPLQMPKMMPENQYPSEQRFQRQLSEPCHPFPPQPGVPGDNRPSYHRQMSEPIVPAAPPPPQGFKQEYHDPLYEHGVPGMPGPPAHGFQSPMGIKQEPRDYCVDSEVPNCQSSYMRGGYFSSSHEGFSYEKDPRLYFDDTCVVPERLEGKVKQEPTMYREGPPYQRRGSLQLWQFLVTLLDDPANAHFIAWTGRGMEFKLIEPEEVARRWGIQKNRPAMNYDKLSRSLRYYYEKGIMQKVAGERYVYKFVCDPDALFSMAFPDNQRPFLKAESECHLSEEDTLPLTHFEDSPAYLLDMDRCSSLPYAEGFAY
How it was run: as §1

HSF1 = HSF1 (Homo sapiens, UniProt Q00613 1-529); conditions: protein: recombinant; tags: N-terminal GST; chain copies: 3; dsDNA, one strand shown
Chain of HSF1 (Q00613 whole entry): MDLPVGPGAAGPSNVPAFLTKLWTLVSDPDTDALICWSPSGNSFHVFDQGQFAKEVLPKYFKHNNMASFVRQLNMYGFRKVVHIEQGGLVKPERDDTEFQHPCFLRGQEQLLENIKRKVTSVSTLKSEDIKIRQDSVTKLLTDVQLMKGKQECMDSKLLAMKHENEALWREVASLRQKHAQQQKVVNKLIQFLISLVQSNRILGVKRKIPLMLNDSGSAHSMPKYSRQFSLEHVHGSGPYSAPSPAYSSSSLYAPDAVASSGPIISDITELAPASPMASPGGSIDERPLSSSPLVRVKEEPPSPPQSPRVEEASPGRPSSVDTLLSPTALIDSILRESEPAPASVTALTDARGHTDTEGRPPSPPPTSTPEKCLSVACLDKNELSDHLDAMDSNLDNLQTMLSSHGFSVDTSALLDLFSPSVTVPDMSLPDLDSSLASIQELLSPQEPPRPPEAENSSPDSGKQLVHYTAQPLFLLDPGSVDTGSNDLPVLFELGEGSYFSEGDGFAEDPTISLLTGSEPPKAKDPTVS
How it was run: as §1

SPIC = molecular target: T2, SPIC (Homo sapiens, UniProt Q8N5J4 1-248); conditions: protein: recombinant; tags: N-terminal GST; dsDNA, one strand shown
T2 sequence: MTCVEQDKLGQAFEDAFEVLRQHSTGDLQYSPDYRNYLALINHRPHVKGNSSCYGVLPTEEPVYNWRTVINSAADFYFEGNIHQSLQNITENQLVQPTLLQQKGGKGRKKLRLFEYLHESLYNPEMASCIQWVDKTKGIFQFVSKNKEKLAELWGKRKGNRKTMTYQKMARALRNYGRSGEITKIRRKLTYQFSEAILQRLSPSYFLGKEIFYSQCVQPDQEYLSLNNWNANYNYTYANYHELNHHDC
How it was run: as §1

ELF4 = ELF4 (Homo sapiens, UniProt Q99607 1-663); conditions: protein: recombinant; tags: N-terminal GST; dsDNA, one strand shown
Chain of ELF4 (Q99607 whole entry): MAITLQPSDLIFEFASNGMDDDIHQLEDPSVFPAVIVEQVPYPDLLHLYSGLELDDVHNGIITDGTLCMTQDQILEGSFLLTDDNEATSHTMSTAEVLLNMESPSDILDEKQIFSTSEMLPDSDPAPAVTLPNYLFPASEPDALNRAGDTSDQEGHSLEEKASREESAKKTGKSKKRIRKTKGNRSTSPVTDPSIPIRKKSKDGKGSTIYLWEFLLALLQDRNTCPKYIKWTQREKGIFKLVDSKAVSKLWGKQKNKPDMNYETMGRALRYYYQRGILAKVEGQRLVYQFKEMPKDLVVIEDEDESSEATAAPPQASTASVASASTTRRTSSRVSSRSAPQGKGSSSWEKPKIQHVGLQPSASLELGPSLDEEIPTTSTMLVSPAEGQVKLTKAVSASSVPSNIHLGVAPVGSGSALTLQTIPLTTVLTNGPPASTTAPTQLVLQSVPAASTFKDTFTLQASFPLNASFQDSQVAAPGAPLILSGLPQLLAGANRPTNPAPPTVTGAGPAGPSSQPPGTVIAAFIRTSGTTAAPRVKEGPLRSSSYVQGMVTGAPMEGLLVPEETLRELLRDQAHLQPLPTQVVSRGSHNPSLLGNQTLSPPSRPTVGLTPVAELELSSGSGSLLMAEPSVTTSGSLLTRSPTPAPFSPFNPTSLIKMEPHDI
How it was run: as §1

ELK4 = molecular target: T3, ELK4 (Homo sapiens, UniProt P28324-2 1-405); conditions: protein: recombinant; tags: N-terminal GST; dsDNA, one strand shown
T3 sequence: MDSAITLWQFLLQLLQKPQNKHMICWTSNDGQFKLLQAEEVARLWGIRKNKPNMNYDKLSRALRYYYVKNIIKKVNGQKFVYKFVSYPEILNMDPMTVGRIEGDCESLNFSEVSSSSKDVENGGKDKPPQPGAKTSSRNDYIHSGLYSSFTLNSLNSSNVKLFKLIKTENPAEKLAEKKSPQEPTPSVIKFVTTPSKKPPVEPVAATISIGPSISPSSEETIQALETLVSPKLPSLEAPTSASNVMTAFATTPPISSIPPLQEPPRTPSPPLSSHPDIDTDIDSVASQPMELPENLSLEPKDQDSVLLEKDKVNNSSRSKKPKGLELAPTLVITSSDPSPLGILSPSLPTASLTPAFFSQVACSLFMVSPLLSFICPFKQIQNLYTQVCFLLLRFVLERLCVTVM
How it was run: as §1

ETV2 = molecular target: T4, ETV2 (Homo sapiens, UniProt O00321 1-342); conditions: protein: recombinant; tags: N-terminal GST; dsDNA, one strand shown
T4 sequence: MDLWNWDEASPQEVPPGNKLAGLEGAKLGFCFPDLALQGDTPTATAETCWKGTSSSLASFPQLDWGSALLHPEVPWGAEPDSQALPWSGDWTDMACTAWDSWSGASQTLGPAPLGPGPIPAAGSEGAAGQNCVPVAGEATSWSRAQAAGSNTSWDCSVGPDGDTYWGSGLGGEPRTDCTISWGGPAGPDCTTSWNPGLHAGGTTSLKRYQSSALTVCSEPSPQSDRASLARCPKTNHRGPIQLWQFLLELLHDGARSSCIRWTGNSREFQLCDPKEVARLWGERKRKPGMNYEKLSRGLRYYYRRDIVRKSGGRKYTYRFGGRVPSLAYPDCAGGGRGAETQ
How it was run: as §1

ELF3 = molecular target: T5, ELF3 (Homo sapiens, UniProt P78545 1-371); conditions: protein: recombinant; tags: N-terminal GST; dsDNA, one strand shown
T5 sequence: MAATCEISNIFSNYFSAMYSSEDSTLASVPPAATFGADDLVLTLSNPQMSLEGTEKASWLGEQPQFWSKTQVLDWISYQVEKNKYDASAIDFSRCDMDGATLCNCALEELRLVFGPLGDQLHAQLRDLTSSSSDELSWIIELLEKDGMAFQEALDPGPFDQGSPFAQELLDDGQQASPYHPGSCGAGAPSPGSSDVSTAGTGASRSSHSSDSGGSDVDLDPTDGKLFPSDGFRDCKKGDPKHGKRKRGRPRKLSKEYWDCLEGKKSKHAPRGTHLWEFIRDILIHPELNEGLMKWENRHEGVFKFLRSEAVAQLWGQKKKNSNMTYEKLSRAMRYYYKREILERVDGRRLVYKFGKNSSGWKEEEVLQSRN
How it was run: as §1

CRX = CRX (Homo sapiens, UniProt O43186 1-299); conditions: protein: recombinant; tags: N-terminal GST; dsDNA, one strand shown
Chain of CRX (O43186 whole entry): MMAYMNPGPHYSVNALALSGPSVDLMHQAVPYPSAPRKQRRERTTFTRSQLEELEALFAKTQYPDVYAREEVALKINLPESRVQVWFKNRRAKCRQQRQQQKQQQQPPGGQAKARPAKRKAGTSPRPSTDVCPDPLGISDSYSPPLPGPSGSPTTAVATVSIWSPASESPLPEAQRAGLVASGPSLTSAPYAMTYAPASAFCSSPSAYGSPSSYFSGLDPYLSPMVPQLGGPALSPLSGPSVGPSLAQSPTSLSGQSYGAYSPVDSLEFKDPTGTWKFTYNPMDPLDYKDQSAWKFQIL
How it was run: as §1

With TCTTAT the binding signal (FEV) was 1.27 fold enrichment (6-mer frequency, TF over GST control), the binding signal (ETV5) was 1.26 fold enrichment (6-mer frequency, TF over GST control) and the binding signal (HSF1) was 1.57 fold enrichment (6-mer frequency, TF over GST control). For the same sequence, the binding signal (SPIC) was 1.3 fold enrichment (6-mer frequency, TF over GST control), the binding signal (ELF4) was 1.21 fold enrichment (6-mer frequency, TF over GST control) and the binding signal (ELK4) was 1.3 fold enrichment (6-mer frequency, TF over GST control). For the same sequence, the binding signal (ETV2) was 1.22 fold enrichment (6-mer frequency, TF over GST control), the binding signal (ELF3) was 1.36 fold enrichment (6-mer frequency, TF over GST control) and the binding signal (CRX) was 2.21 fold enrichment (6-mer frequency, TF over GST control).
